Test results taken from PubChem BioAssay (NCATS).
Inconclusive results are not listed. Activity calls are given as the source filed them. Calls follow the shape of the dose curve; as a rule, active = well fitted inhibition curve with a large enough effect; inconclusive = small, poorly fitted or top-dose-only effect; inactive = flat fitted curve, though single readings scatter.

Columns and labels:
CRL-7250 = normal cell line; experiment: Cytotoxic Profiling of Annotated Libraries Using Quantitative High-Throughput Screening (AID 1296008); settings: Five cell lines viability, CellTiter-Glo ATP luminescence, 48-72 h; max response: hits give low values; also: potency is read from the fitted curve at half-maximal effect; as to max response: % is scaled to controls: 0 for no effect and ±100 for the full control effect
Procedure, shortened: (§1)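 Cells exposed to compounds for 48 or 72 hr at 37 degrees Celsius. Viability read as ATP-coupled luminescence with CellTiter-Glo after 10 min at room temperature.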

HaCat [1] = experiment: as above; settings: Five cell lines viability, CellTiter-Glo ATP luminescence, 48-72 h; max response: hits give low values
Procedure, shortened: as §1

KB-3-1 = experiment: as above; settings: Five cell lines viability, CellTiter-Glo ATP luminescence, 48-72 h; max response: hits give low values
Procedure, shortened: as §1

HACAT [2] = experiment: qHTS assay to identify novel small-molecules to repurpose for Merkel cell carcinoma treatment (AID 1296009); settings: MCC and control cell lines, CellTiter-Glo viability, 72 h; at 44.8 µM (top of the series) unless noted; also: potency is read from the fitted curve at half-maximal effect
Procedure, shortened: (§2)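 CellTiter-Glo luminescence after 72 hr compound exposure at 37 degree celsius gave cell viability. Libraries NPC and MIPE were run as 8- and 11-point dose responses; RLUs normalized to DMSO (negative) and no-cell (cytotoxicity) controls.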

MCC-13 = experiment: as above; settings: MCC and control cell lines, CellTiter-Glo viability, 72 h; series mostly up to 46 µM
Procedure, shortened: as §2

MCC-26 = experiment: as above; settings: MCC and control cell lines, CellTiter-Glo viability, 72 h; series mostly up to 46 µM
Procedure, shortened: as §2

NIH3T3 = experiment: Cytotoxic Profiling of Annotated Libraries Using Quantitative High-Throughput Screening (AID 1296008); settings: Five cell lines viability, CellTiter-Glo ATP luminescence, 48-72 h; max response: hits give low values; also: potency is read from the fitted curve at half-maximal effect; as to max response: % is scaled to controls: 0 for no effect and ±100 for the full control effect
Procedure, shortened: as §1

HEK293 = experiment: as above; settings: Five cell lines viability, CellTiter-Glo ATP luminescence, 48-72 h; max response: hits give low values
Procedure, shortened: as §1

HEK293T = experiment: qHTS assay to identify novel small-molecules to repurpose for Merkel cell carcinoma treatment (AID 1296009); settings: MCC and control cell lines, CellTiter-Glo viability, 72 h; at 44.8 µM (top of the series) unless noted; also: potency is read from the fitted curve at half-maximal effect
Procedure, shortened: as §2

W2 = experiment: qHTS profiling for inhibitors of Plasmodium falciparum proliferation (AID 504749);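 also: 0% = DMSO vehicle and full inhibition = artemisinin control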; settings: P. falciparum in erythrocytes, SYBR Green DNA, 72 h; series mostly up to 28.7 µM
Procedure, shortened: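 SYBR Green fluorescence (ex 485 nm, em 535 nm) reports parasite DNA after 72 h compound exposure of infected red cells at 0.3% parasitemia, 2.5% hematocrit; signal normalized to 0.29 uM artemisinin and vehicle wells.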
Also: nearly all actives have a fitted effect of over 60% in size.

Clc1ccccc1-c1nc(-c2ccncc2)no1
inactive: max response (CRL-7250) -4.27% | outcome (HaCat [1]) | max response (KB-3-1) 12% | outcome (HACAT [2]) | Potency (MCC-13) | Potency (MCC-26)

O=C1CN(/N=C/c2ccc([N+](=O)[O-])o2)C(=O)N1
inactive: outcome (CRL-7250) | max response (HaCat [1]) 1.83% | outcome (NIH3T3)

COc1ccc(/C=C/C(=O)Nc2ccccc2C(=O)O)cc1OC
inactive: max response (CRL-7250) 2.22% | max response (HEK293) 0.531% | max response (NIH3T3) -8.92%

NS(=O)(=O)c1ccc(-n2nc(C(F)(F)F)cc2-c2ccc(Cl)cc2)cc1
inactive: outcome (HaCat [1]) | max response (KB-3-1) -3.63% | max response (NIH3T3) -15.5% | outcome (HACAT [2])

CNC(=O)c1c(I)c(NC(=O)CCCCC(=O)Nc2c(I)c(C(=O)O)c(I)c(C(=O)NC)c2I)c(I)c(C(=O)O)c1I
inactive: max response (CRL-7250) -5.95% | max response (HEK293) -10.9% | max response (NIH3T3) -3.88% | Potency (MCC-13)

COC(=O)c1nc(Cl)c(Cl)nc1N
active: Potency (CRL-7250) 5.31 µM | Potency (HEK293) 0.841 µM | Potency (NIH3T3) 10.6 µM | Potency (MCC-13) 0.944 µM | Potency (MCC-26) 8.41 µM

CC1(C)S[C@@H]2[C@H](NC(=O)[C@H](N)c3ccc(O)cc3)C(=O)N2[C@H]1C(=O)O
inactive: max response (CRL-7250) -12.2% | outcome (HEK293) | outcome (NIH3T3) | outcome (HEK293T)

O=C(O)c1ccccc1Nc1cccc(C(F)(F)F)c1
inactive: Potency (W2) | max response (CRL-7250) 0.849% | max response (HEK293) 3.56% | max response (NIH3T3) -2.26% | Potency (MCC-13)

Fc1ccc2[nH]c(CN3CCN(c4ccccn4)CC3)cc2c1
inactive: max response (CRL-7250) -22.3% | max response (KB-3-1) -22.6% | max response (NIH3T3) -28.5%

COc1ccc(-c2cc(=S)ss2)cc1
inactive: Potency (W2) | max response (CRL-7250) -2.86% | outcome (HaCat [1]) | max response (KB-3-1) 24% | outcome (NIH3T3) | outcome (HACAT [2]) | Potency (MCC-13) | Potency (MCC-26)

CC(=O)O[C@H]1C[C@@]2(C)[C@@H](C[C@@H](O)[C@H]3[C@@]4(C)CC[C@@H](O)[C@@H](C)[C@@H]4CC[C@@]32C)/C1=C(\CCC=C(C)C)C(=O)O
inactive: outcome (CRL-7250) | max response (HEK293) -11.3% | outcome (NIH3T3)

COc1cc(NC(C)CCCN)c2ncccc2c1 (configuration not stated)
inactive: max response (CRL-7250) 4.62% | outcome (HaCat [1]) | outcome (NIH3T3) | outcome (HACAT [2])
active: Potency (MCC-13) 16.8 µM

CCCC(=O)OC[C@@H](OC(=O)CCC)[C@@H](OC(=O)CCC)[C@H](Cn1c2nc(=O)[nH]c(=O)c-2nc2cc(C)c(C)cc21)OC(=O)CCC
inactive: outcome (CRL-7250) | max response (HaCat [1]) 4.67% | outcome (NIH3T3) | Potency (MCC-13)
